Source: PubChem (National Center for Advancing Translational Sciences (NCATS))
L3MBTL1 inh-1 = inhibitors of human L3MBTL1; AlphaScreen L3MBTL1–H3K9me1 peptide binding; AID 485360; Potency, µM (series often up to 57.1 µM), inactives show top-dose activity, negative = inhibition, actives largely listed as inhibitors; Q9Y468; actives 0.66% (n = 230,000); further: potency means the concentration at half of the fitted maximal effect; on the % scale 0 is the no-effect control and ±100 the full control effect; nearly all actives have a fitted effect of over 60% in size
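AlphaScreen assay: L3MBTL1 (50 nM final) was preincubated 30 min at room temperature with biotinylated H3(1-15)K9me1 peptide (75 nM final), then 30 min with library compounds; streptavidin donor and nickel chelate acceptor beads (10 ug/mL final) added, 30 min dark.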
POLK inh = DNA polymerase kappa (human) inhibition; Q9UBT6; actives 0.53% (n = 400,000); Potency, µM (series often up to 107 µM), inactives show at the top dose activity, negative = inhibition, most hits filed as inhibitors; purified Pol kappa, fluorescent DNA synthesis assay, 10 min; further: potency means the concentration at half of the fitted maximal effect; on the % scale 0 is the no-effect control and ±100 the full control effect
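Kinetic fluorescence screen: compound preincubated 15 min RT with 10 nM enzyme; 50 nM substrate (final) initiates; reads at 0/10 min.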
Pol beta inh-1 = DNA polymerase beta (human) inhibition; P06746; Pol beta primer extension/strand displacement, fluorescence kinetic; Potency, µM (doses to about 114 µM), for the others: at the top dose activity change, negative = inhibition, most hits filed as inhibitors; actives 1.3% (n = 340,000); AID 485314; further: potency means the concentration at half of the fitted maximal effect; on the % scale 0 is the no-effect control and ±100 the full control effect
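Pol beta (10 nM) was preincubated with compound for 15 min at room temperature. The reaction was then started with 50 nM substrate and read immediately and after a further 10 min at room temperature.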
APE1 inh-1 = blocks human APE1 abasic DNA cleavage. P27695. recombinant APE1, TAMRA/BHQ-2 abasic DNA cleavage fluorescence. Potency, µM (series often up to 65.8 µM), for inactives: top-dose activity change, negative = inhibition, usual class: inhibitors. actives 0.35% (n = 350,000). AID 2517;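 further: potency means the concentration at half of the fitted maximal effect; plate controls were vehicle for no effect and reference inhibitor for full effect; nearly all actives have a fitted effect of over 55% in size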
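APE1 at 0.75 nM preincubated 15 min at room temperature with compound. Reaction then started with 50 nM double-stranded THF-abasic substrate labelled with TAMRA/BHQ-2, and 525/598 nm fluorescence read kinetically. Activity taken as third-minus-first read difference, normalized to DMSO and NSC13755 controls.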
Pol eta inh = blocks human DNA polymerase eta activity; Potency, µM (top dose mostly 114 µM), inactives show at the highest dose activity change, negative = inhibition, actives largely listed as inhibitors; actives 1.2% (n = 390,000); Q9Y253; recombinant Pol eta, fluorescent DNA replication assay; further: potency means the concentration at half of the fitted maximal effect; on the % scale 0 is the no-effect control and ±100 the full control effect
Target sequence (Q9Y253 whole entry, looked up): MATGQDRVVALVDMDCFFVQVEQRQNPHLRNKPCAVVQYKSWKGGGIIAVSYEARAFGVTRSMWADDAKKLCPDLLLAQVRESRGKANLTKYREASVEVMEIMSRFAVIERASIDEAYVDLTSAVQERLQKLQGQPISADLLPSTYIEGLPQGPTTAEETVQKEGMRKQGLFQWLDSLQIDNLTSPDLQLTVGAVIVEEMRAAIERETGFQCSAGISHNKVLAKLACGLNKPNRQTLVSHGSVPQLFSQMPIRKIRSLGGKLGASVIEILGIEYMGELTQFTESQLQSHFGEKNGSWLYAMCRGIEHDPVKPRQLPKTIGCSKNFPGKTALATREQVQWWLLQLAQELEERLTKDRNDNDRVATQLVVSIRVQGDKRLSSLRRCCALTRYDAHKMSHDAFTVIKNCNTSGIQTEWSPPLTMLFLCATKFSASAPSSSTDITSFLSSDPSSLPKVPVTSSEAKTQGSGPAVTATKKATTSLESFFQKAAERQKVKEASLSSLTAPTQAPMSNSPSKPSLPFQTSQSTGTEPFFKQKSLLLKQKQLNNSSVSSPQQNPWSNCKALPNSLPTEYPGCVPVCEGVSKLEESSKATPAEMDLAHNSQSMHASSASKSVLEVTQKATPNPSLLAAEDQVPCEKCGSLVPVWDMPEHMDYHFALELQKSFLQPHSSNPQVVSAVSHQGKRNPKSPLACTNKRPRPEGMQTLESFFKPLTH
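Fluorescent replication assay: 50 nM final substrate added after a 15 min room-temperature compound preincubation with 10 nM enzyme. Signal taken at 0 min and again at 10 min.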
Pol iota inh = DNA polymerase iota (human) inhibition | Q9UNA4 | AID 588590 | actives 1% (n = 390,000) | Potency, µM (highest dose often 115 µM), for inactives: at the top dose activity, negative = inhibition, actives largely listed as inhibitors | Pol iota fluorescent replication assay, 10 min; further: potency means the concentration at half of the fitted maximal effect
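Pol iota at 10 nM preincubated 15 min with compounds at room temperature; reaction started with fluorescent substrate, 50 nM final. Fluorescence read kinetically at 0 and 10 min; buffer-only wells as negative control.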
DNA dye displace = DNA dye displacement counter-screen activity; shares compounds with APE1 inh-1; DNA fluorescent dye displacement counterscreen, fluorescence; Potency, µM (highest dose often 28.5 µM), without a hit: at the highest dose activity change, negative = inhibition, actives largely listed as inhibitors; actives 7% (n = 480);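 further: loss of thiazole orange fluorescence as the dye is displaced from duplex DNA; potency means the concentration at half of the fitted maximal effect; 0% = ThO with dsDNA and no compound and -100% = ThO without dsDNA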
Endo IV inh = Endo IV (E. coli) inhibition counter-screen. Potency, µM (highest dose often 27.1 µM), for the others: at the top dose activity change, negative = inhibition, actives largely listed as inhibitors. actives 4% (n = 560). shares compounds with APE1 inh-1. E. coli Endo IV, fluorogenic AP-site DNA cleavage;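 further: potency means the concentration at half of the fitted maximal effect; plate controls were uninhibited enzyme wells for no effect and no enzyme buffer wells for full effect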
APE1 inh-2 = APE1 (human) endonuclease inhibition, confirmation; Potency, µM (highest dose often 57.1 µM), inactives show top-dose activity change, negative = inhibition, hits mostly inhibitors; actives 44% (n = 750); shares compounds with APE1 inh-1; purified APE1, fluorogenic abasic-site DNA cleavage; further: potency means the concentration at half of the fitted maximal effect; on the % scale 0 is the no-effect control and ±100 the full control effect; nearly all actives have a fitted effect of over 30% in size
APE1 FP inh = APE1 (human) DNA binding inhibition, fluorescence polarization. Potency, µM (doses to about 28.5 µM), inactives show top-dose activity, negative = inhibition, most hits filed as inhibitors. APE1 binding to TAMRA-labelled double-stranded DNA, fluorescence polarization displacement. actives 7% (n = 480). shares compounds with APE1 inh-1. AID 2573; further: potency means the concentration at half of the fitted maximal effect; on the % scale 0 is the no-effect control and ±100 the full control effect
Pol beta inh-2 = Human Pol beta inhibitor hit validation | Pol beta primer extension/strand displacement, fluorescence kinetic | AID 540280 | shares compounds with Pol beta inh-1 | Potency, µM, usual class: inhibitors | actives 87% (n = 250); calls by dose curve; further: potency means the concentration at half of the fitted maximal effect
Klenow inh = counter-screen for DNA polymerase beta inhibitors: Klenow fragment inhibition. shares compounds with Pol beta inh-1. 250 tested, under 10 active. AID 540300. Klenow exo- polymerase counter-screen, fluorescent DNA substrate. activity change, negative = inhibition, % at 57.1 µM
HIV RT inh = inhibits HIV-1 reverse transcriptase in counter-screen | shares compounds with Pol beta inh-1 | HIV-1 RT polymerase activity, counter-screen | activity % (negative = inhibition, positive = activation), % at 57.1 µM | 250 tested, under 10 active | AID 540301
POLB valid = validation of human DNA polymerase beta inhibitors; actives 91% (n = 110); shares compounds with Pol beta inh-1; radiolabeled primer extension gel assay, phosphorimager; inhibition, % at 10 µM; AID 540325;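 active means inhibition at 10 µM of 30% or more; inconclusive means no clear call, values can overlap the other calls; inactive means inhibition at 10 µM under 30%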
L3MBTL1 inh-2 = blocks human L3MBTL1 methyl-lysine binding; L3MBTL1 methyl-lysine binding inhibition, biochemical qHTS; shares compounds with L3MBTL1 inh-1; actives 91% (n = 500); Potency, µM, hits mostly inhibitors; AID 540279; further: potency means the concentration at half of the fitted maximal effect; nearly all actives have a fitted effect of over 70% in size
AlphaScreen ctr2 = interferes with AlphaScreen signal in L3MBTL1 counterscreen; AlphaScreen counterscreen, signal inhibition; shares compounds with L3MBTL1 inh-1; 500 tested, under 10 active; Potency, µM (series often up to 57.1 µM), inactives show at the highest dose activity change, negative = inhibition, most hits filed as inhibitors; further: potency means the concentration at half of the fitted maximal effect; 0% is about no effect
The depositor's hits bear a star; ? = inconclusive; . = not tested or not shown; [ ] = remark or other dose. In the library only some 2.5% were active in any assay of this set; here they are far more common. Unless noted, the call rests on the fitted dose curve; in most records, active means well fitted curve in the direction sought with a large enough effect; inconclusive means small, poorly fitted or top-dose-only effect, or another doubt; inactive means no such curve, though single readings can be large; an effect the other way counts as inactive or inconclusive.

SMILES | L3MBTL1 inh-1 | POLK inh | Pol beta inh-1 | APE1 inh-1 | Pol eta inh | Pol iota inh | DNA dye displace | Endo IV inh | APE1 inh-2 | APE1 FP inh | others
Cc1c(Cl)cnc(NC(=O)COC(=O)c2ccc3ncsc3c2)c1Cl | ? | -10% | -14% | -4% | ? | ? | . | . | . | .
Cc1ccc(O)c(C(=O)c2cc(C#N)c(=O)n(-c3c(C)n(C)n(-c4ccccc4)c3=O)c2)c1 | 1% | -21% | 5% | 0% | -1% | -11% | . | . | . | .
O=c1[nH]c(Cc2ccccc2)nc2scc(-c3ccccc3)c12 | . | -7% | 28% | ? | 2% | 4% | -3% | 3% | -6%[24.4 µM] | 0%
Cc1nc2c(C(=O)NCCc3ccccc3)c[nH]n2c(=O)c1Cl | 0% | -5% | 34% | -7% | -11% | 23% | . | . | . | .
N#C/C(=C\c1ccc(OC(=O)c2ccc(Br)s2)cc1)c1nc2ccccc2[nH]1 | 2% | -23% | 2µM* | -2% | 5.6µM* | 44% | . | . | . | . | Pol beta inh-2=8.9*;Klenow inh=-8;HIV RT inh=13
CCOC(=O)CCNC(=O)N1CCCC(N(C)CCc2ccc(OC)c(OC)c2)C1 (stereo not drawn) | -1% | 4% | 37% | 17% | -4% | 9% | . | . | . | .
O=C(Nc1cc(Cl)cc(Cl)c1)c1ccc(Cn2c(=O)[nH]c3ccsc3c2=O)cc1 | -9% | -11% | 14µM* | -2% | ? | -6% | . | . | . | . | Pol beta inh-2=?;Klenow inh=-27;HIV RT inh=26;POLB valid=93*
COc1ccc(-c2noc(-c3ccc(N4CCCCC4)c([N+](=O)[O-])c3)n2)cc1 | . | -3% | 10% | . | -10% | -6% | . | . | . | .
CC1(OC(=O)c2cccs2)C(=O)C=C2C=C3CCCN3C=C2C1=O (stereo not drawn) | . | 11µM* | 14µM* | 8.9µM* | 22µM* | 4.5µM* | 0% | 17% | ? | -8% | Pol beta inh-2=28*;Klenow inh=9;HIV RT inh=21
Cc1nn(-c2cccc(Cl)c2)c2nc(-c3ccco3)cc(C(=O)O)c12 | . | -20% | 14µM* | -4% | 18µM* | ? | . | . | . | . | Pol beta inh-2=?;Klenow inh=-16;HIV RT inh=-10
Cc1c(C(=O)OCC2CCCO2)[nH]c2c1C(=O)CC(c1ccco1)C2 (stereo not drawn) | 14µM* | 28µM* | 10µM* | 7.1µM* | 3.2µM* | ? | -4% | ? | 4.5µM* | ? | L3MBTL1 inh-2=6*;AlphaScreen ctr2=-2%
Cc1cc(O)c(C=O)c2c1C(=O)Oc1c(COC(=O)/C=C/C(=O)O)c(O)c(C(=O)O)c(C)c1O2 | . | 3.5µM* | . | 1.3µM* | . | . | . | -21%[57.1 µM] | 11µM* | .
CCOc1ccccc1-n1nnnc1SCC(=O)NC(=O)NCc1ccco1 | 25µM* | ? | 22µM* | 28µM* | ? | ? | ? | -5% | ? | ? | L3MBTL1 inh-2=21*;AlphaScreen ctr2=0%
COc1ccc(CCC(C)NCc2cccc(Br)c2)cc1 (stereo not drawn) | 6% | -7% | 3% | 4% | -4% | -1% | . | . | . | .
COc1ccc(N2Cc3cccc(C(=O)NC(C)CCc4ccco4)c3C2=O)cc1 (stereo not drawn) | 14µM* | ? | 7.9µM* | 11µM* | 22µM* | ? | -14% | 3% | 11µM* | -16% | L3MBTL1 inh-2=2.7*;AlphaScreen ctr2=9%
CCSc1nnc(NC(=O)C2Cc3ccccc3CN2S(=O)(=O)CC)s1 (stereo not drawn) | -12% | -41% | 18µM* | -7% | 56µM* | ? | . | . | . | . | Pol beta inh-2=28*;Klenow inh=-4;HIV RT inh=10;POLB valid=100*
COc1cc2c(cc1OC)CN(Cc1nc3ccsc3c(=O)[nH]1)CC2 | 25µM* | ? | ? | -11% | 18µM* | ? | . | . | . | . | L3MBTL1 inh-2=21*;AlphaScreen ctr2=-3%
COc1cc(/C=N/NC(=O)c2ccncc2)ccc1OCC(=O)Nc1ccccc1 | . | -6% | 0% | -4% | 9% | -19% | . | . | . | .
CCCN(CCC)C(=O)Cc1ccc(F)cc1 | 13% | -10% | ? | -9% | -1% | 18% | . | . | ? | .
CC(/C=C1\SC(=S)N(CCC(=O)Nc2ccc(O)cc2)C1=O)=C\c1ccccc1 | . | 5% | -2% | -7% | -7% | 17% | . | . | . | .
COc1ccc2c(c1)c(=O)oc1c(C)c(OCc3ccc(C(=O)O)cc3)ccc12 | . | -4% | ? | ? | ? | ? | . | . | . | .
Cc1ccc(-c2nc3scc(CCNC(=O)c4cccc(Br)c4)n3n2)cc1 | . | -11%[60.1 µM] | 0% | . | -14% | 15% | . | . | . | .
